Data: the supplement of paper PMC13094657
± gives the standard deviation of the averaged measurements.

What was measured:
[1] = tested on: MDA-MB-231; experiment: cell viability relative to vehicle unstimulated control (fraction); higher = more viable cells; details: pre-treatment time: 18 h then 24 h IFNg/TNF
[2] = tested on: MDA-MB-231; experiment: kynurenine production, fold change vs DMSO IFNg/TNF control; higher = more kynurenine produced (less inhibition); details: pre-treatment time: 18 h then 24 h IFNg/TNF
Outline: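 Fold change over cytokine-stimulated vehicle wells on the same plate is the measure used for kynurenine production, averaged across duplicate plates in the first screening round. MDA-MB-231 cells, seeded 24 h beforehand at 7 × 10^4/well in 96-well plates, were pre-treated 18 h with each natural product in 0.1% DMSO and stimulated 24 h at 37°C with IFNγ (1 U/ml) and TNF (6.25 ng/ml). Supernatants were read at 492 nm following trichloroacetic acid and p-dimethylaminobenzaldehyde treatment, against 0–100 μM standards.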
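Throughout, for cell viability relative to vehicle unstimulated control: viability of the cells left after supernatant collection, read with Deep Blue dye added for 4 h, as absorbance at 570 nm minus 600 nm.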

Row | Compound | cell viability [1] | kynurenine production [2]
1 | CC1(C)CC[C@]2(C(=O)O[C@@H]3O[C@H](CO)[C@@H](O)[C@H](O)[C@H]3O)CC[C@]3(C)C(=CC[C@@H]4[C@@]5(C)CC[C@H](O[C@@H]6O[C@H](CO)[C@@H](O)[C@H](O[C@@H]7O[C@H](CO)[C@@H](O)[C@H](O)[C@H]7O)[C@H]6O[C@@H]6O[C@H](CO)[C@@H](O)[C@H](O)[C@H]6O)[C@@](C)(CO)[C@@H]5CC[C@]43C)[C@@H]2C1 [Araloside VII] (compound dose: 10 uM) | 0.941 ± 0.026 | 0.825 ± 0.13
2 | COC(=O)C1=CO[C@@H](O[C@@H]2O[C@H](CO)[C@@H](O)[C@H](O)[C@H]2O)[C@@H]2[C@@H](C)[C@@H](O)C[C@H]12 [Loganin] (compound dose: 10 uM) | 1.05 ± 0.041 | 1.02 ± 0.18
3 | C=C(C(=O)O)[C@@H]1CC[C@@H](C)[C@@H]2CCC(C)=C[C@@H]21 [Artemisinic acid] (compound dose: 10 uM) | 1.08 ± 0.11 | 0.889 ± 0.031
4 | C[C@H]1[C@H](C)CC[C@]2(C(=O)O[C@@H]3O[C@H](CO[C@@H]4O[C@H](CO)[C@@H](O[C@@H]5O[C@@H](C)[C@H](O)[C@@H](O)[C@H]5O)[C@H](O)[C@H]4O)[C@@H](O)[C@H](O)[C@H]3O)CC[C@]3(C)C(=CC[C@@H]4[C@@]5(C)C[C@@H](O)[C@H](O)[C@@](C)(CO)[C@@H]5[C@H](O)C[C@]43C)[C@H]12 [Madecassoside] (compound dose: 10 uM) | 1.03 ± 0.042 | 0.817 ± 0.099
5 | CC(=O)OCC1=COC(OC(C)=O)C2C(C)CCC12 (stereo not given) [Teucrein] (compound dose: 10 uM) | 0.889 ± 0.026 | 0.842 ± 0.086
